In experiment [1] the test system is RAW-Dual. As to the kind of experiment: NF-kB SEAP reporter activity, fold change vs agonist alone; cytotoxicity flag (confluency mask): not cytotoxic; higher = enhanced NF-kB activity. Summed up: (§1)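 Cytotoxic wells were those whose IncuCyte confluency was below 70% of agonist controls in both mask sets. The cells were RAW-Dual macrophages at 50,000 cells/well in DMEM on 384-well plates, dosed with 50 nL of library stock by pin tool, stimulated with a PRR agonist 1 h later, and kept at 37 °C, 5% CO2 for 20 hours. IRF and NF-κB reporter activity, as fold change over agonist-alone wells, came from supernatant read by QuantiLuc luminescence and QuantiBlue absorbance, respectively.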

Experiment [2] deals with RAW-Dual. As to the kind of experiment: NF-kB SEAP reporter activity, fold change vs agonist alone; higher = enhanced NF-kB activity. Summed up: as §1
In experiment [3] the test system is RAW-Dual. As to the kind of experiment: NF-kB SEAP reporter activity, fold change vs agonist alone; cytotoxicity flag (confluency mask): cytotoxic (confluency <70% of control); higher = enhanced NF-kB activity. Summed up:
as §1

Where [4] appears, read: agonist: ODN 1826 (TLR9) 0.5 ug/mL.
The mark [5] stands for this setting: agonist: Pam2CSK4 (TLR2/6) 0.1 ug/mL.
The mark [6] stands for this setting: agonist: Pam3CSK4 (TLR2/1) 0.1 ug/mL.
Where [7] appears, read: library stock concentration (final ~1000-fold dilution): 10 mM, cytotoxicity flag (confluency mask): not cytotoxic, agonist: Imiquimod (TLR7) […].
Where [8] appears, read: library stock concentration (final ~1000-fold dilution): 10 mM, cytotoxicity flag (confluency mask): not cytotoxic, agonist: MPLA (TLR4) […].
The mark [9] stands for this setting: library stock concentration (final ~1000-fold dilution): 10 mM, cytotoxicity flag (confluency mask): cytotoxic (confluency <70% of control), agonist: Imiquimod (TLR7) […].
The mark [10] stands for this setting: library stock concentration (final ~1000-fold dilution): 10 mM, cytotoxicity flag (confluency mask): cytotoxic (confluency <70% of control), agonist: MPLA (TLR4) […].
The mark [11] stands for this setting: library stock concentration (final ~1000-fold dilution): 2 mM, cytotoxicity flag (confluency mask): not cytotoxic, agonist: Imiquimod (TLR7) […].
The mark [12] stands for this setting: library stock concentration (final ~1000-fold dilution): 2 mM, cytotoxicity flag (confluency mask): not cytotoxic, agonist: MPLA (TLR4) […].

Whole data set: some 2,900 compounds, median “NF-kB SEAP reporter activity, fold change vs agonist alone” near 0.99, cut for the highest 2% near 2.6. Shown is part of a subset that was picked to be rich in the highest values.

Consider `Cl.NCc1c[nH]c(=S)n1C1CCc2c(F)cc(F)cc2C1` (configuration not stated) (library stock concentration (final ~1000-fold dilution): 10 mM), for which the “NF-kB SEAP reporter activity” value was 0.779 in the experiment on RAW-Dual [1] (agonist: LPS (TLR4) 0.1 ug/mL), 0.895 in the experiment with RAW-Dual [1] (setting [4]), 0.82 in the experiment on RAW-Dual [1] (setting [5]) and 0.904 in the experiment on RAW-Dual [1] (setting [6]).
On to `Cl.NCc1c[nH]c(=S)n1C1CCc2c(F)cc(F)cc2C1` (configuration not stated), for which the “NF-kB SEAP reporter activity” value was determined as 1.12 in the experiment with RAW-Dual [2] (setting [7]) and 0.889 in the experiment on RAW-Dual [2] (setting [8]).
The like results for `COC(=O)c1sccc1S(=O)(=O)Nc1ccc(Nc2ccccc2)cc1OC` were, in that order, 1.07 and 1.11.
On to `COc1cc(NS(C)(=O)=O)ccc1Nc1c2ccccc2nc2ccccc12.Cl` (library stock concentration (final ~1000-fold dilution): 10 mM), for which the “NF-kB SEAP reporter activity” value worked out at 2.6 in the experiment with RAW-Dual [3] (agonist: LPS (TLR4) 0.1 ug/mL), 0.68 with RAW-Dual [3] (setting [4]), 1.05 with RAW-Dual [3] (setting [5]) and 0.776 in the experiment with RAW-Dual [3] (setting [6]).
As for `COc1cc(NS(C)(=O)=O)ccc1Nc1c2ccccc2nc2ccccc12.Cl`, the “NF-kB SEAP reporter activity” value in the experiment with RAW-Dual [2] (setting [9]) was 2.58; with RAW-Dual [2] (setting [10]), 2.51.
As for `COS(=O)(=O)[O-].COc1cccc2c1nc1ccccc1[n+]2C`, the figures for the “NF-kB SEAP reporter activity” value in the experiment on RAW-Dual [2] (setting [9]) and in the experiment on RAW-Dual [2] (setting [10]) were 0.838 and 0.899, respectively.
With `COS(=O)(=O)[O-].COc1cccc2c1nc1ccccc1[n+]2C` (library stock concentration (final ~1000-fold dilution): 10 mM), the “NF-kB SEAP reporter activity” value in the experiment with RAW-Dual [3] (agonist: LPS (TLR4) 0.1 ug/mL) is 0.473; in the experiment on RAW-Dual [3] (setting [4]) it was 0.781; in the experiment on RAW-Dual [3] (setting [5]) it was 0.271; with RAW-Dual [3] (setting [6]), 0.272.
For the compound `COC(=O)c1sccc1S(=O)(=O)Nc1ccc(Nc2ccccc2)cc1OC` (library stock concentration (final ~1000-fold dilution): 10 mM), the “NF-kB SEAP reporter activity” value with RAW-Dual [1] (agonist: LPS (TLR4) 0.1 ug/mL) worked out at 1.72; in the experiment with RAW-Dual [1] (setting [4]) it was 0.911; with RAW-Dual [1] (setting [5]) it was 0.821; in the experiment on RAW-Dual [1] (setting [6]), 0.872.
In the case of `CC1(C)OC(=O)C=CC2(C)C1CC(=O)C1(C)C2CCC2(C)C(c3ccoc3)OC(=O)C3OC321` (configuration not stated), the “NF-kB SEAP reporter activity” value in the experiment on RAW-Dual [2] (setting [7]) turned out to be 0.98; with RAW-Dual [2] (setting [8]) it was 1.03.
As to `CC1(C)OC(=O)C=CC2(C)C1CC(=O)C1(C)C2CCC2(C)C(c3ccoc3)OC(=O)C3OC321` (configuration not stated) (library stock concentration (final ~1000-fold dilution): 10 mM), the “NF-kB SEAP reporter activity” value came out at 1.04 with RAW-Dual [1] (agonist: LPS (TLR4) 0.1 ug/mL), 0.875 with RAW-Dual [1] (setting [4]), 1.02 in the experiment on RAW-Dual [1] (setting [5]) and 1.08 in the experiment on RAW-Dual [1] (setting [6]).
As to `c1cncc(-c2c[nH]nn2)c1` (library stock concentration (final ~1000-fold dilution): 10 mM), the “NF-kB SEAP reporter activity” value amounted to 1.17 with RAW-Dual [1] (agonist: LPS (TLR4) 0.1 ug/mL), 0.863 in the experiment on RAW-Dual [1] (setting [4]), 1.02 in the experiment with RAW-Dual [1] (setting [5]) and 1.05 in the experiment with RAW-Dual [1] (setting [6]).
On to `c1cncc(-c2c[nH]nn2)c1`, for which the “NF-kB SEAP reporter activity” value with RAW-Dual [2] (setting [7]) is 0.995; in the experiment with RAW-Dual [2] (setting [8]), 0.972.
In the case of `CCCC1CC(C(=O)NC(C(C)Cl)C2OC(SC)C(O)C(O)C2O)N(C)C1.Cl` (configuration not stated) (library stock concentration (final ~1000-fold dilution): 10 mM), the “NF-kB SEAP reporter activity” value in the experiment on RAW-Dual [1] (agonist: LPS (TLR4) 0.1 ug/mL) was 1.11; in the experiment on RAW-Dual [1] (setting [4]) it was 1.04; in the experiment on RAW-Dual [1] (setting [5]), 1.06; in the experiment on RAW-Dual [1] (setting [6]), 1.08.
Consider `CCCC1CC(C(=O)NC(C(C)Cl)C2OC(SC)C(O)C(O)C2O)N(C)C1.Cl` (configuration not stated), for which the “NF-kB SEAP reporter activity” value stood at 0.95 in the experiment on RAW-Dual [2] (setting [7]) and 1.06 with RAW-Dual [2] (setting [8]).
Turning to `CCCCCCCCCCCCCCCCCC[N+](C)(C)C`, in the experiment with RAW-Dual [2] (setting [10]), the “NF-kB SEAP reporter activity” value was determined as 1.75.
For the compound `CCCCCCCCCCCCCCCCCC[N+](C)(C)C` (library stock concentration (final ~1000-fold dilution): 10 mM), the “NF-kB SEAP reporter activity” value with RAW-Dual [3] (agonist: LPS (TLR4) 0.1 ug/mL) came to 0.996; in the experiment on RAW-Dual [3] (setting [4]), 1.37; in the experiment with RAW-Dual [3] (setting [5]), 0.699; in the experiment on RAW-Dual [3] (setting [6]), 0.534.
Take `c1ccc(-c2nn3c(c2-c2ccnc4cc(OCCN5CCOCC5)ccc24)CCC3)nc1`: the “NF-kB SEAP reporter activity” value worked out at 0.793 in the experiment on RAW-Dual [2] (setting [11]) and 1.27 in the experiment on RAW-Dual [2] (setting [12]).
Take `c1ccc(-c2n[nH]cc2-c2ccnc3ccccc23)nc1` (library stock concentration (final ~1000-fold dilution): 2 mM): the “NF-kB SEAP reporter activity” value came out at 2.19 in the experiment with RAW-Dual [1] (agonist: LPS (TLR4) 0.1 ug/mL), 1.01 with RAW-Dual [1] (setting [4]), 0.992 with RAW-Dual [1] (setting [5]) and 0.919 in the experiment on RAW-Dual [1] (setting [6]).
Take `c1ccc(-c2n[nH]cc2-c2ccnc3ccccc23)nc1`: the “NF-kB SEAP reporter activity” value was 0.961 with RAW-Dual [2] (setting [11]) and 1.15 in the experiment with RAW-Dual [2] (setting [12]).
On to `c1ccc(-c2nn3c(c2-c2ccnc4cc(OCCN5CCOCC5)ccc24)CCC3)nc1` (library stock concentration (final ~1000-fold dilution): 2 mM), for which the “NF-kB SEAP reporter activity” value amounted to 2.87 in the experiment on RAW-Dual [1] (agonist: LPS (TLR4) 0.1 ug/mL), 1.07 with RAW-Dual [1] (setting [4]), 1.05 in the experiment on RAW-Dual [1] (setting [5]) and 1.01 with RAW-Dual [1] (setting [6]).
Regarding `Cc1cccc(-c2nn3c(c2-c2ccnc4ccc(C(N)=O)cc24)CCC3)n1` (library stock concentration (final ~1000-fold dilution): 10 mM), the “NF-kB SEAP reporter activity” value with RAW-Dual [1] (agonist: LPS (TLR4) 0.1 ug/mL) turned out to be 1.59; in the experiment on RAW-Dual [1] (setting [4]), 1.03; in the experiment on RAW-Dual [1] (setting [5]), 1.05; in the experiment on RAW-Dual [1] (setting [6]), 1.21.
On to `Cc1cccc(-c2nn3c(c2-c2ccnc4ccc(C(N)=O)cc24)CCC3)n1`, for which the “NF-kB SEAP reporter activity” value in the experiment on RAW-Dual [2] (setting [7]) was 1.13; with RAW-Dual [2] (setting [8]) it was 1.48.
As for `Cc1cc(C)cc(Oc2ccc(CNC(=O)C(C)N)cc2C)c1` (configuration not stated), the figures for the “NF-kB SEAP reporter activity” value with RAW-Dual [2] (setting [7]) and with RAW-Dual [2] (setting [8]) were 1.24 and 1.3, respectively.
In the case of `Cc1cc(C)cc(Oc2ccc(CNC(=O)C(C)N)cc2C)c1` (configuration not stated) (library stock concentration (final ~1000-fold dilution): 10 mM), the “NF-kB SEAP reporter activity” value in the experiment on RAW-Dual [1] (agonist: LPS (TLR4) 0.1 ug/mL) was 1.3; with RAW-Dual [1] (setting [4]), 0.9; in the experiment on RAW-Dual [1] (setting [5]), 0.484; with RAW-Dual [1] (setting [6]), 0.732.
As for `CC(C)=CCC/C(C)=C/CC/C(C)=C/CC/C=C(\C)CC/C=C(\C)CCC=C(C)C` (library stock concentration (final ~1000-fold dilution): 10 mM), the “NF-kB SEAP reporter activity” value in the experiment on RAW-Dual [1] (agonist: LPS (TLR4) 0.1 ug/mL) worked out at 1.34; in the experiment on RAW-Dual [1] (setting [4]), 1.09; in the experiment on RAW-Dual [1] (setting [5]), 1.14; in the experiment with RAW-Dual [1] (setting [6]) it was 1.12.
Take `CC(C)=CCC/C(C)=C/CC/C(C)=C/CC/C=C(\C)CC/C=C(\C)CCC=C(C)C`: the “NF-kB SEAP reporter activity” value in the experiment on RAW-Dual [2] (setting [7]) was found to be 0.926; in the experiment on RAW-Dual [2] (setting [8]), 1.01.

(Values after the supplement of paper PMC10037445.)
